# Measured values: PubChem BioAssay (Tox21)
# Results filed as inconclusive are left out. A call without a number means that no potency is given here. Active and inactive are the calls of the source. Unless noted, calls come from the whole dose curve; as a rule, active = well fitted cell-killing curve with a large enough effect in the repeat runs; inconclusive = weak or mixed curves, or effect the other way; inactive = no such curve, though single readings can be large or run the other way.
# Test: qHTS assay for small molecule agonists of the antioxidant response element (ARE) signaling pathway (AID 743202; active = well fitted activation curve with a large enough effect in the signal ratio in the repeat runs, not every such curve was filed as active; the % refers to the signal ratio)
# Settings: HepG2 ARE-bla reporter, beta-lactamase FRET, 16 h; series mostly up to 73.3 µM
# In short: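 Compounds delivered in DMSO to ARE-bla HepG2 cells (2,000 cells/well, pre-incubated 5 h) and left 16 h at 37 C. LiveBLAzer B/G FRET substrate then added for 2 h at RT before fluorescence reading.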
row,Compound,Potency
1,O=C1OC(=O)c2cc(Oc3ccc4c(c3)C(=O)OC4=O)ccc21,inactive
2,COc1ccc(OC)c(NC(=O)CC(C)=O)c1,inactive
3,CO/N=C(/C(=O)N[C@@H]1C(=O)N2C(C(=O)O)=C(Cn3nnc(C)n3)CS[C@H]12)c1csc(N)n1,inactive
4,COc1cc([N+](=O)[O-])ccc1N,inactive
5,C/C=C(\C)C(=O)OCC/C=C\CC,inactive

# Test: qHTS assay for small molecule agonists of the antioxidant response element (ARE) signaling pathway - cell viability counter screen (AID 743203; calls by dose curve; note: nearly all actives have a fitted effect of over 55% in size)
# Settings: ARE-bla HepG2 viability, CellTiter-Glo luminescence, 16 h; series mostly up to 73.3 µM
# In short: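 HepG2 cells carrying ARE-driven beta-lactamase; 2,000 cells/well; 5 hrs plating; compound pinned from DMSO; 16 hrs 37C/5% CO2; CellTiter-Glo added; 30 min RT; luminescence.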
row,Compound,outcome
1,c1ccccc1,inactive
2,CCCCCN(CCCOC)C(=O)C(CCC(=O)O)NC(=O)c1ccc(Cl)c(Cl)c1 (configuration not stated),inactive
3,CCN(CC)C(=O)C1CN2CCc3cc(OC)c(OC)cc3C2CC1OC(C)=O (configuration not stated),inactive
4,O=C(CN1CCN(Cc2ccc3c(c2)OCO3)CC1)N1c2ccccc2Sc2ccccc21,inactive
5,CC(=O)N(CC(O)CO)c1c(I)c(C(=O)NCC(O)CO)c(I)c(C(=O)NCC(O)CO)c1I (configuration not stated),inactive
6,CC(CC(=O)O)CC(C)(C)C (configuration not stated),inactive
7,CCC(CO)CO,inactive
8,CC(=O)OC(C)(C)Cc1ccccc1,inactive
9,C=CCOc1cc(Cl)ccc1C(=O)NCCN(CC)CC,inactive
10,Cc1nc2n(c(=O)c1CCN1CCC(C(=O)c3ccc(F)cc3)CC1)CCS2,inactive
11,CC(=O)OCCCc1ccccc1,inactive
12,CC(C)C(=O)Nc1cccc(C(F)(F)F)c1,inactive
13,Cc1cccc(NC(=S)N(C)C)c1,inactive
14,CC(C)COC(=O)/C=C/c1ccccc1,inactive
15,Nc1ccc(C(=O)OCC(O)CO)cc1 (configuration not stated),inactive
16,O=C(O)c1ccc(OCCN2CCCCC2)cc1,inactive
17,O=C(O)/C=C/c1ccccc1,inactive
18,CCCCCCCCCCCCCCCCCCN(C)C,inactive
19,C[Si]1(C)N[Si](C)(C)N[Si](C)(C)N1,inactive
20,CCCCC(CC)CNC(=O)CC(C)OC(=O)CCC(=O)O (configuration not stated),inactive
21,CC(=O)OC[C@H]1O[C@@H](OC(C)=O)[C@H](OC(C)=O)[C@@H]1OC(C)=O,inactive
22,N#CCCOCCOCCC#N,inactive
23,Nc1nc(=O)n([C@@H]2O[C@H](CO)[C@@H](O)[C@@H]2F)cc1I,inactive
24,CCOC(=O)C(=O)c1csc(NC=O)n1,inactive
25,CC(C)=CC(C)(C)C,inactive
26,CC(=O)N1CCN(c2ccc(O)cc2)CC1,inactive
27,COc1ccc(OC)c(NC(=O)CC(C)=O)c1,inactive
28,CO/N=C(/C(=O)N[C@@H]1C(=O)N2C(C(=O)O)=C(Cn3nnc(C)n3)CS[C@H]12)c1csc(N)n1,inactive
29,COc1cc([N+](=O)[O-])ccc1N,inactive
30,C/C=C(\C)C(=O)OCC/C=C\CC,inactive

# Test: qHTS assay for small molecule activators of the heat shock response signaling pathway - cell viability counter screen (AID 743209); note: nearly all actives have a fitted effect of over 50% in size
# Settings: HSE-bla HeLa viability, CellTiter-Glo luminescence, 5 h; series mostly up to 62.6 µM
# In short: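 Luminescence from CellTiter-Glo, added after the beta-lactamase FRET read, gave the viability signal. Cells were HSE-bla HeLa treated with DMSO-dissolved compounds for 5 h at 37 C following overnight plating.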
row,Compound,outcome
1,c1ccccc1,inactive
2,CCN(CC)C(=O)C1CN2CCc3cc(OC)c(OC)cc3C2CC1OC(C)=O (configuration not stated),inactive
3,O=C(CN1CCN(Cc2ccc3c(c2)OCO3)CC1)N1c2ccccc2Sc2ccccc21,inactive
4,CC(=O)N(CC(O)CO)c1c(I)c(C(=O)NCC(O)CO)c(I)c(C(=O)NCC(O)CO)c1I (configuration not stated),inactive
5,CC(CC(=O)O)CC(C)(C)C (configuration not stated),inactive
6,c1ccc(CNc2ncnc3nc[nH]c23)cc1,inactive
7,CCC(CO)CO,inactive
8,CC(=O)OC(C)(C)Cc1ccccc1,inactive
9,C=CCOc1cc(Cl)ccc1C(=O)NCCN(CC)CC,inactive
10,Cc1nc2n(c(=O)c1CCN1CCC(C(=O)c3ccc(F)cc3)CC1)CCS2,inactive
11,CCOC(=O)CC#N,inactive
12,CC(=O)OCCCc1ccccc1,inactive
13,CC(C)C(=O)Nc1cccc(C(F)(F)F)c1,inactive
14,Cc1cccc(NC(=S)N(C)C)c1,inactive
15,CCC(C)(CCC(C)C)C(=O)[O-].CCC(C)(CCC(C)C)C(=O)[O-].[Zn+2] (configuration not stated),inactive
16,CC(C)COC(=O)/C=C/c1ccccc1,inactive
17,Nc1ccc(C(=O)OCC(O)CO)cc1 (configuration not stated),inactive
18,O=S(=O)(O)c1cc(O)ccc1O,inactive
19,O=C(O)c1ccc(OCCN2CCCCC2)cc1,inactive

row,Compound,outcome
1,O=C(O)/C=C/c1ccccc1,inactive
2,CCCCCCCCCCCCCCCCCCN(C)C,inactive
3,C[Si]1(C)N[Si](C)(C)N[Si](C)(C)N1,inactive
4,Cc1ccc(C(=O)C(=O)O)cc1C,inactive
5,CNC(=O)C(c1ccccc1)c1ccccc1,inactive
6,CCCCC(CC)CNC(=O)CC(C)OC(=O)CCC(=O)O (configuration not stated),inactive
7,CC(=O)OC[C@H]1O[C@@H](OC(C)=O)[C@H](OC(C)=O)[C@@H]1OC(C)=O,inactive
8,N#CCCOCCOCCC#N,inactive
9,CC(C)CCC(=O)CCC(C)C,inactive
10,Nc1nc(=O)n([C@@H]2O[C@H](CO)[C@@H](O)[C@@H]2F)cc1I,inactive
11,CCOC(=O)C(=O)c1csc(NC=O)n1,inactive
12,CC(C)=CC(C)(C)C,inactive
13,O=C1OC(=O)c2cc(Oc3ccc4c(c3)C(=O)OC4=O)ccc21,inactive
14,CC(=O)N1CCN(c2ccc(O)cc2)CC1,inactive
15,COc1ccc(OC)c(NC(=O)CC(C)=O)c1,inactive
16,CO/N=C(/C(=O)N[C@@H]1C(=O)N2C(C(=O)O)=C(Cn3nnc(C)n3)CS[C@H]12)c1csc(N)n1,inactive
17,COc1cc([N+](=O)[O-])ccc1N,inactive
18,C/C=C(\C)C(=O)OCC/C=C\CC,inactive
